PubChem BioAssay (Tox21)
Unmarked numbers belong to inactive results. Calls come from the whole dose curve; as a rule, active = well fitted curve in the direction sought with a large enough effect in the repeat runs; inconclusive = weak or mixed curves; inactive = no such curve, though single readings can be large; an effect the other way counts as inactive or inconclusive. Inconclusive results are not listed.

test: qHTS RealTime-Glo MT Cell Viability Assay in HEK293 cells - 32 hour (AID 1224868); conditions: RealTime-Glo luminescence; series mostly up to 76.8 µM; activity change, negative = cytotoxic: at the top concentration; note: top concentration of the series differs between compounds
In short: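 HEK293 cells were seeded at 600 cells/well together with NanoLuc luciferase and cell-permeant prosubstrate, preincubated 5 h at 37 C/5% CO2, then given compound in DMSO by pintool. Luminescence from viable-cell prosubstrate reduction was read repeatedly over 40 h.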
% is set by controls: 0 for no effect and ±100 for the full control effect.
Note: nearly all actives have a fitted effect of over 50% in size.

Q: For `O=C(O)c1ccc(O)cc1O`, which “activity change, negative = cytotoxic” value is on record?
A: -1.92%

Q: With `CCOC(=O)c1ccc(NC(=O)CN2CCCCC2)cc1` as the compound, how does the “activity change, negative = cytotoxic” value read?
A: -15.3% [at 35.3 µM]

Q: Which “activity change, negative = cytotoxic” value does the source give for `ClC1=C(Cl)C1(Cl)Cl` here?
A: -6.39%

Q: Which “activity change, negative = cytotoxic” value does the source give for `CCNc1nc(N)nc(Cl)n1` here?
A: 9.24%

Q: Which “activity change, negative = cytotoxic” value does the source give for `C1=CCC2CC=CC2C1` (centres undefined) here?
A: 19%

Q: Which “activity change, negative = cytotoxic” value does the source give for `CS(=O)(=O)c1ccc([C@@H](C[C@H]2CCC(=O)C2)C(=O)Nc2cnccn2)cc1Cl` here?
A: -2%

Q: For `O=[N+]([O-])c1ccc2ncccc2c1`, which “activity change, negative = cytotoxic” value is on record?
A: -0.0364%

Q: For `COC1CCC=CO1` (centres undefined), which “activity change, negative = cytotoxic” value is on record?
A: 7.71%

test: A CellTox Green Cytotoxicity Assay to monitor cytotoxicity in HEK293 cells - 0 hour (AID 1224869); conditions: CellTox Green fluorescence; series mostly up to 76.8 µM; cytotoxicity: at the top concentration
In short: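 Tox21 screen in HEK293: membrane-impermeant cyanine dye fluoresces on binding dead-cell DNA; compound pinned 5 h post-seeding, plates held at 37 C, signal read repeatedly through 40 h.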

Q: With `COC(C)(C)OC` as the compound, how does the “cytotoxicity” value read?
A: -1.47%

Q: With `CC(C)(C)C(O)/C=C/c1ccc2c(c1)OCO2` (centres undefined) as the compound, how does the “cytotoxicity” value read?
A: 3.73% [at 35.3 µM]

Q: For `O=C(O)CN1C(=O)c2cccc3cccc(c23)C1=O`, which “cytotoxicity” value is on record?
A: 1.14% [at 35.3 µM]

Q: With `CCCCCC` as the compound, how does the “cytotoxicity” value read?
A: -6.78%

Q: With `COC(OC)OC` as the compound, how does the “cytotoxicity” value read?
A: 3.8%

Q: For `CC1=C2[C@@H]([C@H](C)CC[C@H]2/C=C(\C)C(=O)O)[C@H](O)C1`, which “cytotoxicity” value is on record?
A: 1.82%

Q: For `Cc1ccc(NC(=O)N(C)C)cc1NC(=O)N(C)C`, which “cytotoxicity” value is on record?
A: 4.32%

Q: Which “cytotoxicity” value does the source give for `CNC1CCCN(c2c(F)cc3c(=O)c(C(=O)O)cn(C4CC4)c3c2OC)C1` (centres undefined) here?
A: -13.2% [at 35.3 µM]

Q: Which “cytotoxicity” value does the source give for `COc1ccc(-n2nc(C(F)F)cc2-c2ccc(S(C)=O)cc2)cc1` (centres undefined) here?
A: -7.88%

Q: Which “cytotoxicity” value does the source give for `Cc1oc(=O)oc1COC(=O)[C@@H]1N2C(=O)[C@@H](NC(=O)[C@H](N)c3ccccc3)[C@H]2SC1(C)C` here?
A: 1.15% [at 35.3 µM]

Q: For `CNCc1ccc(NC(=O)c2c[nH]c3c2C(=O)CCC3)cc1`, which “cytotoxicity” value is on record?
A: -7.48%

Q: For `NC(=O)c1ccccc1[N+](=O)[O-]`, which “cytotoxicity” value is on record?
A: 1.83%

Q: Which “cytotoxicity” value does the source give for `CN=C(N)NC(=O)Nc1c(C)cccc1C` here?
A: -4.87% [at 35.3 µM]

Q: Which “cytotoxicity” value does the source give for `N[C@@H](Cc1cc(I)c(O)c(I)c1)C(=O)O` here?
A: -6.29% [at 35.3 µM]

Q: For `CCC1CCC(CCC(=O)O)C1` (centres undefined), which “cytotoxicity” value is on record?
A: 0.972%

Q: With `CCOc1ncc(F)c(=O)[nH]1` as the compound, how does the “cytotoxicity” value read?
A: -0.526% [at 35.3 µM]
